# What was measured:
# [1] = molecular target: Mast/stem cell growth factor receptor Kit (Homo sapiens) (UniProt P10721); settings: at 1 µM
# [2] = system: Mast/stem cell growth factor receptor Kit (Homo sapiens), P10721 [D816V]; settings: at 0.1 µM
# [3] = system: Mast/stem cell growth factor receptor Kit (Homo sapiens), P10721 [D816V]; settings: at 1 µM
# [4] = system: Mast/stem cell growth factor receptor Kit (Homo sapiens), P10721 [T670I]; settings: at 0.1 µM
# [5] = system: Mast/stem cell growth factor receptor Kit (Homo sapiens), P10721 [T670I]; settings: at 1 µM
# [6] = system: Mast/stem cell growth factor receptor Kit (Homo sapiens), P10721 [V560G]; settings: at 0.1 µM
# [7] = system: Mast/stem cell growth factor receptor Kit (Homo sapiens), P10721 [V560G]; settings: at 1 µM
# [8] = molecular target: Tyrosine-protein kinase Lck (Homo sapiens) (UniProt P06239); settings: at 0.1 µM
# [9] = molecular target: Tyrosine-protein kinase Lck (Homo sapiens) (UniProt P06239); settings: at 1 µM
# [10] = molecular target: Leukocyte tyrosine kinase receptor (Homo sapiens) (UniProt P29376); settings: at 0.1 µM
# [11] = molecular target: Leukocyte tyrosine kinase receptor (Homo sapiens) (UniProt P29376); settings: at 1 µM
# [12] = molecular target: Tyrosine-protein kinase Lyn (Homo sapiens) (UniProt P07948); settings: at 0.1 µM
# [13] = molecular target: Tyrosine-protein kinase Lyn (Homo sapiens) (UniProt P07948); settings: at 1 µM
# [14] = molecular target: Tyrosine-protein kinase Lyn (Homo sapiens) (UniProt P07948); settings: at 0.1 µM; remark: listed apart in the source
# [15] = molecular target: Tyrosine-protein kinase Lyn (Homo sapiens) (UniProt P07948); settings: at 1 µM; remark: listed apart in the source
# [16] = molecular target: T1, Tyrosine-protein kinase Mer (Homo sapiens) (UniProt Q12866); settings: at 0.1 µM
# T1 sequence (whole entry): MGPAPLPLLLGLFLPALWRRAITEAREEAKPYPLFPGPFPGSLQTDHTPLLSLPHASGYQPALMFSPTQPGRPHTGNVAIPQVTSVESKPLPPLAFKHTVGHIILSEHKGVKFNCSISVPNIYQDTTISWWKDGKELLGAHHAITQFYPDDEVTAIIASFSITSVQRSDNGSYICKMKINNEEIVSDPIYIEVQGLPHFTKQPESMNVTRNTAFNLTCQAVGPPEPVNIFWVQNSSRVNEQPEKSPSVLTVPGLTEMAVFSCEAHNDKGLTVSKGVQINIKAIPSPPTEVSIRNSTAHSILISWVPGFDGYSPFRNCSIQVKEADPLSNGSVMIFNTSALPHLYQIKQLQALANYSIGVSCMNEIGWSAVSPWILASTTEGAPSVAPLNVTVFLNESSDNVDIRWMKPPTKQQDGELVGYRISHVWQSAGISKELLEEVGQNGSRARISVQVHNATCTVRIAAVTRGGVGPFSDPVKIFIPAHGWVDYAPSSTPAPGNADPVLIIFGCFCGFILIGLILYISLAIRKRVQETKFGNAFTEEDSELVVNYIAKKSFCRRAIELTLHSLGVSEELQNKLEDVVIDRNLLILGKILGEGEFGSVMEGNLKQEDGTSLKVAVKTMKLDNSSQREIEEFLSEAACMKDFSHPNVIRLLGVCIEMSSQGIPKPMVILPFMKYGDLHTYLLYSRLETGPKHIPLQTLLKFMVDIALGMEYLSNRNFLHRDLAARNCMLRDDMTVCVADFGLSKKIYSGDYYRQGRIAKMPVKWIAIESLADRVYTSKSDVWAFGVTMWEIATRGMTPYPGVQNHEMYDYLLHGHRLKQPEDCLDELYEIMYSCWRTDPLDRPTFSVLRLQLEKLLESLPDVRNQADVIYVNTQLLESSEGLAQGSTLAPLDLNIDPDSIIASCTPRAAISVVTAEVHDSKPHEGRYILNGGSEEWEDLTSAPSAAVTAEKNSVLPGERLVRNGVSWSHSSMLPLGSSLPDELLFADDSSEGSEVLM
# [17] = molecular target: T1, Tyrosine-protein kinase Mer (Homo sapiens); settings: at 1 µM
# [18] = molecular target: Hepatocyte growth factor receptor (Homo sapiens) (UniProt P08581); settings: at 0.1 µM
# [19] = molecular target: Hepatocyte growth factor receptor (Homo sapiens) (UniProt P08581); settings: at 1 µM
# [20] = molecular target: T2, Muscle, skeletal receptor tyrosine-protein kinase (Homo sapiens) (UniProt O15146); settings: at 0.1 µM;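 further: values are mean inhibition of MuSK from the GSK PKIS kinase screening panel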
# T2 sequence (whole entry): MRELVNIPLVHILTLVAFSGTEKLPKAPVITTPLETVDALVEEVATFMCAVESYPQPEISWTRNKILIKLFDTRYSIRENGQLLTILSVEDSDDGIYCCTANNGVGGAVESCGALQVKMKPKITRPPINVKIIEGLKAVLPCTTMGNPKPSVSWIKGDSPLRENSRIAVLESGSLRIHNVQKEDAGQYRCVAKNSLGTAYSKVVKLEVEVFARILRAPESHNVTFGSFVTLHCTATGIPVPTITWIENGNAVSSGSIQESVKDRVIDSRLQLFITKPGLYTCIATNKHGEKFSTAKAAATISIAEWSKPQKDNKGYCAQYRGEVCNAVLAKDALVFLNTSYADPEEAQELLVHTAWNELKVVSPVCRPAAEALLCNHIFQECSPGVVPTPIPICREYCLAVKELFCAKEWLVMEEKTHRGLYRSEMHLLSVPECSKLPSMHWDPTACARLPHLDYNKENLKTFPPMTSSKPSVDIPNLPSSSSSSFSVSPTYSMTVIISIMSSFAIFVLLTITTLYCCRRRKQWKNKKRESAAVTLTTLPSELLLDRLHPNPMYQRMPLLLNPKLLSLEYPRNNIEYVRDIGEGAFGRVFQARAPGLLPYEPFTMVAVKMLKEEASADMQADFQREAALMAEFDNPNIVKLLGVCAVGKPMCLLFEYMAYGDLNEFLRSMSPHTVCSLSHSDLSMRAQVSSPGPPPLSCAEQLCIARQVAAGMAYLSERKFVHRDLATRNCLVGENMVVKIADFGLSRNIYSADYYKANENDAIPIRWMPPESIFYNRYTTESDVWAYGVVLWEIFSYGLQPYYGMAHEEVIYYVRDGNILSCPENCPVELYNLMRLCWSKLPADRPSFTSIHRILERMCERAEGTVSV
# Chain of Mast/stem cell growth factor receptor Kit (Homo sapiens), P10721 [V560G] (P10721 whole entry V560G): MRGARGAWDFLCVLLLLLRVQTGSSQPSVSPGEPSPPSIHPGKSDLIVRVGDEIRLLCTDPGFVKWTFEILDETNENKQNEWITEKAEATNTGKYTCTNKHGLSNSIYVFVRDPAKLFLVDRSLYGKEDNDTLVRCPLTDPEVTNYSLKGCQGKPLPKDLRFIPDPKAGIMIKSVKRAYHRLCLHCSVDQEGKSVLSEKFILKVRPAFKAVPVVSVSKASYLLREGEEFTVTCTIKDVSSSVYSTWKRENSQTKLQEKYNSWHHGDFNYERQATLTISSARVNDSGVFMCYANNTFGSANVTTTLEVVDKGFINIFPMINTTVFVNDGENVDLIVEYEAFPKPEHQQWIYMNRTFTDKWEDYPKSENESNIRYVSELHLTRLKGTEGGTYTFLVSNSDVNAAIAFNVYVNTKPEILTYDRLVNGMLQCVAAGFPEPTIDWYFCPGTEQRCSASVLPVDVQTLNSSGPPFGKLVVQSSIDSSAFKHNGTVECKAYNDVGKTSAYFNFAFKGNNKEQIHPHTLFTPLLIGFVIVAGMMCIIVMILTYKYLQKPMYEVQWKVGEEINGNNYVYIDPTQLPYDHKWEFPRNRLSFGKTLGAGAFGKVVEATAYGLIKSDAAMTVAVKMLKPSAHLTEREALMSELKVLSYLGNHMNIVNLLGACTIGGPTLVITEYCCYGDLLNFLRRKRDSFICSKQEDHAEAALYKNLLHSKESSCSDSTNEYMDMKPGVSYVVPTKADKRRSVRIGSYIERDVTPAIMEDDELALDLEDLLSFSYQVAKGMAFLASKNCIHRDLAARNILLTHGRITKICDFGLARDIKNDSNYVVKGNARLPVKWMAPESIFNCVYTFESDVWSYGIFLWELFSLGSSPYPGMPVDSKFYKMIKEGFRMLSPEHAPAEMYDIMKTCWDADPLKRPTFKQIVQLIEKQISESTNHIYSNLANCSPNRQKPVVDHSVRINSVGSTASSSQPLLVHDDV
# Chain of Leukocyte tyrosine kinase receptor (Homo sapiens) (P29376 whole entry): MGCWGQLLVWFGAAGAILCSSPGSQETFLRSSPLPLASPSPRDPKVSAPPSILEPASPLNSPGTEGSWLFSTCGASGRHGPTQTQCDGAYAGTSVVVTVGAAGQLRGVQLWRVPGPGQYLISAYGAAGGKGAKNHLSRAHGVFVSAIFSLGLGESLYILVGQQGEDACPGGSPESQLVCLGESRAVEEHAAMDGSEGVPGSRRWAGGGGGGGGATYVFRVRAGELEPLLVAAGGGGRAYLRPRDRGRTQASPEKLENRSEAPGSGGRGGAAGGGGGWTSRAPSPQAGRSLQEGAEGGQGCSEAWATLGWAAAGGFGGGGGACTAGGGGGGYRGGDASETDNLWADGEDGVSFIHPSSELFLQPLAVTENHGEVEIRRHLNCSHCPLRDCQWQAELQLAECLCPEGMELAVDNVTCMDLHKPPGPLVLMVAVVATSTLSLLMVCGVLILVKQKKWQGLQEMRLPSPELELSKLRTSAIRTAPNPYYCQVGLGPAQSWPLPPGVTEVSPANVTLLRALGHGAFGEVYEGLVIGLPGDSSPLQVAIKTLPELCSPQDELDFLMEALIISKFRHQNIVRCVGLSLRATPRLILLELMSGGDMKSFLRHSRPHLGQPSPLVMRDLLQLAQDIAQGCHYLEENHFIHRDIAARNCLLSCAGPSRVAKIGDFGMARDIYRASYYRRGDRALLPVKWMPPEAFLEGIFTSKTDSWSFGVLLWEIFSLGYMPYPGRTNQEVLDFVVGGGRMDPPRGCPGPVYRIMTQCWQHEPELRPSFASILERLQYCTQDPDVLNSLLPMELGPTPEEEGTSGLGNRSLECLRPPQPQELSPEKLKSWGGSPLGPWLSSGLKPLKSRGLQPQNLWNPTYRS
# Chain of Mast/stem cell growth factor receptor Kit (Homo sapiens), P10721 [T670I] (P10721 whole entry T670I): as the sequence (P10721 whole entry V560G) above, with G560V, T670I counted along it
# Chain of Mast/stem cell growth factor receptor Kit (Homo sapiens), P10721 [D816V] (P10721 whole entry D816V): as the sequence (P10721 whole entry V560G) above, with G560V, D816V counted along it
# Chain of Mast/stem cell growth factor receptor Kit (Homo sapiens) (P10721 whole entry): as the sequence (P10721 whole entry V560G) above, with G560V counted along it
# Chain of Tyrosine-protein kinase Lyn (Homo sapiens) (P07948 2-512 limits assumed): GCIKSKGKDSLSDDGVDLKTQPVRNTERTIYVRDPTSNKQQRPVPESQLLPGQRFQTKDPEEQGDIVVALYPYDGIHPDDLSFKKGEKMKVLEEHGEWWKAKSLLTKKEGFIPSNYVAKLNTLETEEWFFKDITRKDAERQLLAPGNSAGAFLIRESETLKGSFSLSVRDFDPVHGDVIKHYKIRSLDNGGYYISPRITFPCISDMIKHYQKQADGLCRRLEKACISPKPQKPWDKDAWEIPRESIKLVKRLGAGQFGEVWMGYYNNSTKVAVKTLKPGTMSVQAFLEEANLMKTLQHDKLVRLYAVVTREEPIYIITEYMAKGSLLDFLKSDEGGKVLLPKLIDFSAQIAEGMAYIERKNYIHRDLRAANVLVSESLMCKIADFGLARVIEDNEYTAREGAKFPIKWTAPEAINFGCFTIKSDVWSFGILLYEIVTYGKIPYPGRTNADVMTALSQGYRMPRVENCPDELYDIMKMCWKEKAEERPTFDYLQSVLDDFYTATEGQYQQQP
# Chain of Tyrosine-protein kinase Lck (Homo sapiens) (P06239 2-509 limits assumed): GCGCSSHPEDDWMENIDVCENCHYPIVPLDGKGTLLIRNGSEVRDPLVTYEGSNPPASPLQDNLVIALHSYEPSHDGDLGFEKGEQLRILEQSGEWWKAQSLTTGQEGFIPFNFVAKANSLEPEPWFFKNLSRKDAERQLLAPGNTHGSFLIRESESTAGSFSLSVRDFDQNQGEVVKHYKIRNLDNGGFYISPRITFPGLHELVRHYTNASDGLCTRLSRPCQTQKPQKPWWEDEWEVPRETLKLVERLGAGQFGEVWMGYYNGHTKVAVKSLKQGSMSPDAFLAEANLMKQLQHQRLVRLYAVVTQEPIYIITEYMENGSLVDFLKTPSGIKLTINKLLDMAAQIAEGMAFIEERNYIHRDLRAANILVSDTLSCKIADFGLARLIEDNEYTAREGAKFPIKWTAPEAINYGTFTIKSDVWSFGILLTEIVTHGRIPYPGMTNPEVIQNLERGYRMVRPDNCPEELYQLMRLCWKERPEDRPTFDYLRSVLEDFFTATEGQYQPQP
# Chain of Hepatocyte growth factor receptor (Homo sapiens) (P08581 whole entry): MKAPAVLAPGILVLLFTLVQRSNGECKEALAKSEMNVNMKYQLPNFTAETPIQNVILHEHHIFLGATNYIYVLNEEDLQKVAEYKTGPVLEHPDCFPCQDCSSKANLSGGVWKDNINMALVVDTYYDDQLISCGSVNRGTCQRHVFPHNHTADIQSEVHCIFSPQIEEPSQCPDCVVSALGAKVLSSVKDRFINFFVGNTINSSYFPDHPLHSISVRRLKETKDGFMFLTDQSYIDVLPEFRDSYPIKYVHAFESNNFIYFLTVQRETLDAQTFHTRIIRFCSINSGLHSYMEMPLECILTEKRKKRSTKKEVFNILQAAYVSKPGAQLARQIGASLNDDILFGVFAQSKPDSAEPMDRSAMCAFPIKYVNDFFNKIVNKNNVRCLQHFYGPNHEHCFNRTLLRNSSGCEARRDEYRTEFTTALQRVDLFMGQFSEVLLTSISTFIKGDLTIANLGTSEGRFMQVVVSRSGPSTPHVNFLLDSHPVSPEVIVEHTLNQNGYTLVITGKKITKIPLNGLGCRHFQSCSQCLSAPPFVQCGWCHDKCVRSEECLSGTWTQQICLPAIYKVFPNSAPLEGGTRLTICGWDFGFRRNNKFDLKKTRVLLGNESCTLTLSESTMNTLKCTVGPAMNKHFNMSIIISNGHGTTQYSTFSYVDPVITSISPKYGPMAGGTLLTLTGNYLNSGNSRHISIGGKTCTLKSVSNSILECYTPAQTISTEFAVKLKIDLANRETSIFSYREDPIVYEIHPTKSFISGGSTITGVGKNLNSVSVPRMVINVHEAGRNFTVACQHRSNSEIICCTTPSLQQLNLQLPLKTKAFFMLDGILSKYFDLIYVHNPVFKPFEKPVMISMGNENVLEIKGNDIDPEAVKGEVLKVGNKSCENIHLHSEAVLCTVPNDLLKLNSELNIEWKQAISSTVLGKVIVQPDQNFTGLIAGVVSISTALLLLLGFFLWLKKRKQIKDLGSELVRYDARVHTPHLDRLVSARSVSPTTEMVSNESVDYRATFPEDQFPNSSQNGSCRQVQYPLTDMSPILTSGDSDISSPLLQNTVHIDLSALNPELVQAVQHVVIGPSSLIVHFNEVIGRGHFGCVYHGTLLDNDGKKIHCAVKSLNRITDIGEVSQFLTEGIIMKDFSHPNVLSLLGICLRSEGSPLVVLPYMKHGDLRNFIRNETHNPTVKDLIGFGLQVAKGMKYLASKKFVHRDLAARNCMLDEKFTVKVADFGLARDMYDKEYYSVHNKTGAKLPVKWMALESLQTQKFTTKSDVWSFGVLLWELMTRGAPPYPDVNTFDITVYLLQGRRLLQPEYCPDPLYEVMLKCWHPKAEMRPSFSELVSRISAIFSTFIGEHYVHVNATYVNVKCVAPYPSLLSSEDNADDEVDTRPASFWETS
Compound,inhibition [1] [%],inhibition [2] [%],inhibition [3] [%],inhibition [4] [%],inhibition [5] [%],inhibition [6] [%],inhibition [7] [%],inhibition [8] [%],inhibition [9] [%],inhibition [10] [%],inhibition [11] [%],inhibition [12] [%],inhibition [13] [%],inhibition [14] [%],inhibition [15] [%],inhibition [16] [%],inhibition [17] [%],inhibition [18] [%],inhibition [19] [%],inhibition [20] [%]
N#Cc1c(NC(=O)c2cccc3ccccc23)sc2c1CCCC2,0.84,1.1,2.67,2.84,1.87,-1.27,3.59,2.98,4.35,2.58,2.53,4.91,5.68,2.96,3.7,0.86,1.53,3.61,7.33,3.62
Nc1nc(-c2ccccn2)c(-c2ccc3ncccc3n2)s1,3.6,3.62,4.08,4.81,3.16,-2.5,2.06,0.48,0.19,2.47,2.34,4.59,4.44,2.14,3.06,0.73,4.5,2.46,9.52,3.99
CCCN1CCC=C(c2ccc(Nc3nc(Nc4ccccc4C(N)=O)c4cc[nH]c4n3)c(C)c2)C1,11.6,7.12,3.39,4.53,0.85,-4.87,-3.21,4.63,7.36,79.4,93.9,2.75,6.69,-0.18,2.97,1.4,10.5,6.76,13.1,4.95
CCn1c(-c2nonc2N)nc2cncc(C(=O)N3CCNCC3)c21,7.52,4.16,4.92,2.72,3.08,-3.45,-0.74,3.56,5.67,5.18,5.18,5.29,5.94,1.79,4.29,1.99,2.33,2.94,2.13,3.39
CN(C)c1cc2c(Nc3ccc4nc(Cc5ccccc5)[nH]c4c3)ncnc2cn1,19.2,7.07,7.56,2.88,6.63,1.39,7.78,7.36,33,6.47,3.97,9.84,32.1,7.8,28.7,1.94,8.97,0.15,5.85,2.63
Cc1ccc(C(=O)NC2CCCCC2)cc1-c1ccc(C(=O)NCC2CC2)cc1,4.9,3.74,0.6,0.04,0.31,3.05,4.51,1.49,2.85,0.67,0.02,2.9,2.6,1.53,0.34,1.63,3.6,4.53,5.05,6.01
Cc1cccc(-c2n[nH]cc2-c2ccc3ncccc3n2)n1,2.16,3.77,18,-0.33,-0.51,3.48,-0.13,0.45,4.51,0.62,0.08,0.89,7.91,0.34,7.01,-0.08,0.84,2.89,-1.62,0.64
COc1cc2ncn(-c3cc(O[C@@H](C)c4ccccc4Cl)c(C(N)=O)s3)c2cc1OC,11.9,3.28,6.34,3.02,5.54,4.09,3.09,4.64,19.6,3.53,4.56,6.39,28.6,4.74,22,4.25,10.3,4.76,3.23,2.77
CCn1c(-c2nonc2N)nc2c(C#CC(C)(C)O)nc(CN3CCCC3)cc21,0.93,-0.84,1.18,-0.82,-3.13,1.79,4.31,-0.53,1.3,0.56,-0.04,-1.54,0.2,-1.39,0.5,-0.28,0.18,5.85,5.28,0.58
COc1ccc(-c2coc3ncnc(N)c23)cc1,21.7,5.53,-0.06,3.49,1.89,2.72,7.39,1.13,6.38,3.02,2.3,5.38,5.54,3.09,7.61,2.63,2.9,10,6.47,4.06
Cc1nn(C)c2cc(N(C)c3ccnc(Nc4cccc(S(N)(=O)=O)c4)n3)ccc12,88,2.13,5.94,5.8,38.2,4.37,37.3,14,57.4,5.42,29,13.6,51.3,9.71,46.8,2.42,18.8,7.18,37.1,2.31
CCn1c(-c2nonc2N)nc2cnc(Oc3cccc(NC(=O)c4ccc(OCCN5CCOCC5)cc4)c3)cc21,3.53,2.71,-0.34,2.87,4.8,-1.11,2.85,0.98,4.63,2.7,1.51,5.8,4.87,3.05,2.62,1.1,2.56,3.9,7.84,2.09
Fc1cccc(COc2ccc(Nc3ncnc4sc(-c5cccs5)cc34)cc2Cl)c1,6.67,4.5,1.72,1.75,2.96,4.3,2.12,0.99,3.56,-0.03,1.68,0.57,1.59,0.13,2.6,1.5,0.96,-1.35,-0.09,-0.17
COc1cc2c(cc1Nc1nc(N3CCc4ccccc43)c3cc[nH]c3n1)N(C(=O)CN(C)C)CC2,5.18,3.89,5.06,1.21,4.61,0.64,1.28,1.15,6,75.9,89.9,1.75,1.39,0.29,1.23,1.28,0.11,2.24,-6.58,-0.85

# Reference: ChEMBL document CHEMBL1961873, “Compounds: GSK PKIS; Assays: Nanosyn kinase panel” (2012)
